Screening data: PubChem, The Scripps Research Institute Molecular Screening Center
An excerpt weighted towards active compounds, which were near 2.8% of everything screened.
HGIII-sPLA2 inh = Blocks human group III sPLA2 activity; AID 743126; inhibition, % at 12.2 µM; QFRET BODIPY PC-A2 liposome hydrolysis, fluorescence; 0.56% of 370,000 active;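 active = inhibition above mean plus 3 SD of compounds lying within the high and low control bounds, cut at about 19% in these data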;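 also: 0% = median of test compound wells and 100% = no enzyme DMSO wells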
Target sequence (Q9NZ20 whole entry, looked up): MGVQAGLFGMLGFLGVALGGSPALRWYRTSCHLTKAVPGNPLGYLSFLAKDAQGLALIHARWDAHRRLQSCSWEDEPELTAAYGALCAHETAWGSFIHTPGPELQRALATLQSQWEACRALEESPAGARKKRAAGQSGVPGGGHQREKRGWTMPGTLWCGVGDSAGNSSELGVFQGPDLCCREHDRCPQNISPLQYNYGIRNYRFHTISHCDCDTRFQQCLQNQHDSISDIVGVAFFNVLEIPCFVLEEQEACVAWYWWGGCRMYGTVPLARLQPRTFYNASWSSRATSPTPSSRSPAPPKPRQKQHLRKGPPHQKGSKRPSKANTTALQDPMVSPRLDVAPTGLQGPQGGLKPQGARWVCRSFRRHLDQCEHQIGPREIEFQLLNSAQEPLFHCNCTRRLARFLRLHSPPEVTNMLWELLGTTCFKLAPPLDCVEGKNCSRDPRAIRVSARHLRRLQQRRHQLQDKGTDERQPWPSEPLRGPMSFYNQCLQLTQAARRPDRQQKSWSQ
bovine MsrA act = bovine methionine sulfoxide reductase A activation | purified bovine MsrA, absorbance read-out | activation, % at 10.6 µM | 0.3% of 360,000 active; in the data active = activation above about 7.5%;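 also: 0% = vehicle and 100% = reference activator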
rCAG binder = molecules binding r(CAG) RNA repeats; 1.3% of 370,000 active; inhibition, % at 3 µM; r(CAG) RNA repeat, TO-PRO-1 dye displacement fluorescence;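 active = inhibition above the plate cutoff, the mean of all test compounds on that plate plus 3 SD, cut at about 35% in these data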;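 also: 0% = DMSO alone and 100% = 100 µM mitoxantrone as full dye displacement; higher means more dye released from RNA so lower well fluorescence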
MsrA inhibitor = bovine MsrA inhibition. purified bovine MsrA, absorbance read-out. inhibition, % at 15.5 µM. 0.75% of 360,000 active; in the data active = inhibition above about 4.5%;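 also: 0% = vehicle wells with enzyme and 100% = reference inhibitor wells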
rCAG binder conf = r(CAG) RNA repeat binding, confirmation; shares compounds with rCAG binder; TO-PRO-1 dye displacement fluorescence; inhibition, % at 3 µM; 70% of 4,300 active; AID 652065;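 active = inhibition above a per-plate cutoff, the mean inhibition of sample wells plus 3 SD, cut at about 35% in these data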;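 also: loss of TO-PRO-1 fluorescence as compound displaces dye from 1x1 AA loop RNA; 0% = DMSO only wells and 100% = 100 µM mitoxantrone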
dCAG dye counter = DNA CAG dye complex inhibition counter-screen; shares compounds with rCAG binder; 94% of 4,300 active; inhibition, % at 3 µM; d(CAG) DNA oligo TO-PRO-1 dye displacement, fluorescence; AID 652068;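 active = inhibition above its plate's cutoff, the mean test-well inhibition plus 3 SD, cut at about 4.8% in these data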;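 also: 0% = DNA dye mix with DMSO and 100% = 100 µM mitoxantrone; hits displace the dye from DNA and so lower well fluorescence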
hGIII sPLA2 conf = human GIII-sPLA2 inhibition, confirmation. shares compounds with HGIII-sPLA2 inh. recombinant hGIII-sPLA2, BODIPY PC-A2 QFRET fluorescence. inhibition, % at 12.2 µM. 34% of 2,000 active;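 active = mean inhibition across triplicates above the hit cutoff set in the earlier primary screen, cut at about 19% in these data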;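 also: 0% = enzyme with DMSO and 100% = DMSO wells lacking enzyme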
535nm interf = 535nm fluorescence interference, HGIII-sPLA2 counter-screen. shares compounds with HGIII-sPLA2 inh. AID 743282. inhibition, % at 12.2 µM. 8.5% of 2,000 active. BODIPY FL product fluorescence interference, QFRET;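 active = average inhibition above the solvent-only control mean plus 3 SD, cut at about 6% in these data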;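 also: 0% = DMSO with substrate plus product and 100% = DMSO with substrate alone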
* marks the source's active call; other numbers are inactive results; nt = no result given.

SMILES	HGIII-sPLA2 inh	bovine MsrA act	rCAG binder	MsrA inhibitor	rCAG binder conf	dCAG dye counter	hGIII sPLA2 conf	535nm interf
CN(CC(=O)Nc1cccc(F)c1)C(=O)Cn1c(=O)oc2ccccc21	8	3	1	2	nt	nt	nt	nt
CCCOc1ccc(/C=N/Nc2ccccc2[N+](=O)[O-])c(O)c1	7	-4	5	0	nt	nt	nt	nt
O=C(CSc1nc2ccccc2s1)NNC(=S)Nc1ccc(Br)cc1	23*	1	53*	1	61*	22*	3	0
Cc1ccc(C2CC2C(=O)NNC(=S)Nc2cccc(C)c2)cc1 (stereo not drawn)	19	4	10	-1	nt	nt	nt	nt
CCn1c(-c2ccccc2)c(C(=O)CCl)c2ccccc21	-1	-1	-2	0	nt	nt	nt	nt
COc1ccc(N(CC(=O)NCc2ccccc2OC)S(=O)(=O)c2ccccc2[N+](=O)[O-])c(OC)c1	-7	1	1	2	nt	nt	nt	nt
Cc1ccc(-c2sc(C(=O)NN)c(C)c2C#N)cc1	24*	0	10	0	nt	nt	13	-2
CC(C)C[C@@H]1COc2cc(Br)ccc2S(=O)(=O)N1Cc1cn(CCC2OCCCO2)nn1	23*	nt	4	nt	nt	nt	0	-29
CCCS(=O)(=O)c1c(S(=O)(=O)CCC)c2cnccn2c1C(=O)c1ccc(CC)cc1	0	2	1	0	nt	nt	nt	nt
COc1ccc(-c2[nH]ncc2CNCc2cc(C)n(C)n2)c(F)c1	3	-4	-4	1	nt	nt	nt	nt
O=[N+]([O-])c1ccccc1C(=Nc1ccccc1)c1c(O)cc(O)cc1O	26*	-4	45*	3	12	7.7*	0	3
COc1ccc(C2=NN(CC(=O)Nc3ccccc3C)C(=O)CC2)cc1	1	-5	-1	0	nt	nt	nt	nt
NS(=O)(=O)c1ccc(N=Nc2c(O)c(C(=O)O)cc3ccccc23)cc1	33*	-1	46*	2	48*	26*	25*	-2
c1ccc(CCNc2nc(-c3ccncc3)cs2)cc1	-5	-9	-3	2	nt	nt	nt	nt
Cc1c(Cl)cccc1NC(=O)Nc1ccccc1C(N)=O	12	-2	-5	1	nt	nt	nt	nt
CCN(CC)S(=O)(=O)c1cccc(C(=O)N/N=C/c2cc(OC)c(O)c(OC)c2)c1	-9	-5	0	3	nt	nt	nt	nt
O=C1S/C(=C\C=C\c2ccco2)C(=O)N1c1ccccc1	28*	3	41*	1	18	12*	2	-2
O=C(c1cc(O)c(O)c([N+](=O)[O-])c1)c1ccccc1F	29*	-11	35*	3	35*	6.4*	15	3
Oc1ccc(/C=N/N(Cc2ccccc2)c2ccccc2)c(O)c1O	20*	-4	38*	1	45*	25*	30*	7.4*
CCN(CC)S(=O)(=O)c1ccc(/C=C/C(=O)N(c2ccccn2)C2CCCCC2)cc1	-2	-9	-2	-1	nt	nt	nt	nt
CC(C)N(C(=O)[C@H]1CC(CC(=O)NCc2cccc(C(F)(F)F)c2)C(=O)N2CCc3c([nH]c4ccccc34)[C@]12C)C(C)C (stereo partly drawn)	2	1	0	2	nt	nt	nt	nt
CCN(CC)S(=O)(=O)c1cccc(C(=O)N/N=C/c2cccc(O)c2O)c1	23*	-5	37*	1	33	13*	12	4
NNC(=O)c1cc(-c2cccs2)nc2ccccc12	-6	-3	14	3	nt	nt	nt	nt
CCN=c1scc(C)n1/N=C/c1cc(Br)c(O)c(Br)c1	22*	-4	36*	3	42*	18*	21*	1
CCN=c1scc(C)n1/N=C/c1ccc(O)c(O)c1O	22*	-4	38*	1	49*	19*	24*	-11
SMILES	HGIII-sPLA2 inh	bovine MsrA act	rCAG binder	MsrA inhibitor	rCAG binder conf	dCAG dye counter	hGIII sPLA2 conf	535nm interf
CCCS(=O)(=O)c1c(S(=O)(=O)CCC)c2cnccn2c1C(=O)c1ccc(F)cc1	19*	-4	-5	1	nt	nt	3	-10
Cc1cc(C(=O)COc2ccc3ccc(=O)oc3c2)c(C)n1Cc1cccs1	21*	-2	3	1	nt	nt	1	-15
CC(=O)N1CCc2cc(S(=O)(=O)C(C)CC(=O)NCc3ccco3)ccc21 (stereo not drawn)	15	-2	7	1	nt	nt	nt	nt
Nc1ccc(C(=O)N/N=C\c2cc(N=Nc3cccc4ccccc34)ccc2O)cc1	34*	-5	39*	3	29	15*	38*	8.2*
Cc1ccc(OCC(=O)c2cc(C)n(Cc3cccs3)c2C)c([N+](=O)[O-])n1	1	-2	0	2	nt	nt	nt	nt
COc1ccc(-n2cnc3c(N)nc(N)nc32)cc1	20*	-4	2	1	nt	nt	-2	-5
Cc1ccc(C2CC2C(=O)NNC(=S)Nc2cccc(Cl)c2)cc1 (stereo not drawn)	23*	0	52*	1	51*	19*	-9	10.0*
N#CC(C(=S)Nc1ccccc1)c1nc2ccccc2[nH]1 (stereo not drawn)	28*	-3	65*	4	46*	16*	3	7.4*
CCCOc1ccc(/C=N/NC(=S)Nc2ccccc2[N+](=O)[O-])c(O)c1	37*	nt	49*	0	45*	20*	56*	12*
O=S(=O)(O)c1cc(Cl)cc(N=Nc2ccc(O)cc2O)c1O	49*	-9	91*	1	67*	31*	-38	-15
CCCCNC(=O)CCn1c(=O)c2ccccc2n(CC(=O)NCCc2ccc(OC)c(OC)c2)c1=O	21*	-8	-5	0	nt	nt	-7	-15
COc1ccc(NS(=O)(=O)c2ccc3ccccc3c2)c2ncccc12	28*	-4	9	2	nt	nt	14	-1
Cc1cccc2sc(NNC(=O)c3cc(-c4cccs4)nc4ccccc34)nc12	50*	-3	38*	1	36*	16*	49*	8.8*
Cc1cc(C)c2nc(NNC(=O)c3ccc(S(=O)(=O)N4CCc5ccccc5C4)cc3)sc2c1	50*	-1	61*	1	50*	26*	36*	2
CCOC(=O)c1c(C)[nH]c(C(=O)COC(=O)COc2ccccc2C=O)c1C	20*	-2	2	0	nt	nt	3	-14
CN(c1ccc(OCCOc2ccccc2Cl)cc1)S(=O)(=O)c1ccccc1	3	-7	3	1	nt	nt	nt	nt
Oc1cccc(/C=N/N(Cc2ccccc2)c2ccccc2)c1	-10	-2	15	0	nt	nt	nt	nt
O=C(O)c1ccc2c(c1)c1c3n2CCNC3CCC1 (stereo not drawn)	-7	-4	4	2	nt	nt	nt	nt
Cn1cc(/C=C2\SC(=O)N(c3ccccc3)C2=O)c2ccccc21	4	-5	1	0	nt	nt	nt	nt
